In PubChem BioAssay (EPA / NIEHS):
“And” between values parts separate entries of the source, which are not always exact repeats. Equal values may be shown once. A structure can be active in one record and inactive in another. The source made the active and inactive calls. Rule for the calls: active = hit-call score of the fitted dose curve at least 0.9, where 1 is the maximum; inactive = score below 0.9.

Assays:
[1] = read-out: Tissue plasminogen activator (tPA), PLAT (gene 5327); assay: BSK_BE3C_tPA: BioMAP Diversity Plus: BE3C Assay for Tissue plasminogen activator (tPA) Biomarker Activity (AID 2283041); conditions: primary human bronchial epithelial cells; actives raise or lower the signal
Procedure, shortened: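 Human primary bronchial epithelial cells were dosed with chemical and tPA biomarker levels measured by ELISA 24 hours later. Activity was fitted bidirectionally against DMSO as negative control and baseline.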

[2] = read-out: Interleukin-8 (IL8), CXCL8 (gene 3576); assay: BSK_CASM3C_IL8: BioMAP Diversity Plus: CASM3C Assay for Interleukin-8 (IL8) Biomarker Activity (AID 2283042); conditions: primary human coronary artery smooth muscle cells; actives raise or lower the signal;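 note: IL-8 protein level quantified by ELISA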
[3] = read-out: Human Leukocyte Antigen - DR isotype (HLADR), HLA-DRA (gene 3122); assay: BSK_CASM3C_HLADR: BioMAP Diversity Plus: CASM3C Assay for Human Leukocyte Antigen - DR isotype (HLADR) Biomarker Activity (AID 2283043); conditions: primary human coronary artery smooth muscle cells; actives raise or lower the signal;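 note: cell-surface HLA-DR protein level quantified by ELISA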
[4] = read-out: Macrophage colony-stimulating factor (MCSF), CSF1 (gene 1435); assay: BSK_CASM3C_MCSF: BioMAP Diversity Plus: CASM3C Assay for Macrophage colony-stimulating factor (MCSF) Biomarker Activity (AID 2283044); conditions: primary human coronary artery smooth muscle cells; actives raise or lower the signal;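 note: M-CSF protein amount quantified by ELISA after 24 h exposure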
[5] = read-out: Low-density lipoprotein receptor (LDLR), LDLR (gene 3949); assay: BSK_CASM3C_LDLR: BioMAP Diversity Plus: CASM3C Assay for Low-density lipoprotein receptor (LDLR) Biomarker Activity (AID 2283045); conditions: primary human coronary artery smooth muscle cells; actives raise or lower the signal;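 note: LDLR protein level on the cell surface quantified by ELISA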
[6] = read-out: Monocyte Chemoattractant Protein-1 (MCP1), CCL2 (gene 6347); assay: BSK_CASM3C_MCP1: BioMAP Diversity Plus: CASM3C Assay for Monocyte Chemoattractant Protein-1 (MCP1) Biomarker Activity (AID 2283046); conditions: primary human coronary artery smooth muscle cells; actives raise or lower the signal;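 note: MCP-1 level quantified by ELISA 24 h after dosing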
[7] = BSK_CASM3C_Proliferation: Cell Proliferation Assessment in the BioMAP Diversity Plus: CASM3C Assay (AID 2283047); conditions: primary human coronary artery smooth muscle cells;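 note: sulforhodamine B total protein stain as relative cell number at 560 nm; sub-confluent cells exposed 48 h before staining; fitted both ways against DMSO so gain or loss of cell number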
[8] = read-out: Monokine induced gamma interferon (MIG), CXCL9 (gene 4283); assay: BSK_CASM3C_MIG: BioMAP Diversity Plus: CASM3C Assay for Monokine induced gamma interferon (MIG) Biomarker Activity (AID 2283048); conditions: primary human coronary artery smooth muscle cells; actives raise or lower the signal;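 note: MIG protein level measured by ELISA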
[9] = read-out: serum amyloid A (SAA), SAA1 (gene 6288); assay: BSK_CASM3C_SAA: BioMAP Diversity Plus: CASM3C Assay for serum amyloid A (SAA) Biomarker Activity (AID 2283049); conditions: primary human coronary artery smooth muscle cells; actives raise or lower the signal;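 note: SAA protein level quantified by ELISA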
[10] = BSK_CASM3C_SRB: Viability Assessment in the BioMAP Diversity Plus: CASM3C Assay (AID 2283050); conditions: primary human coronary artery smooth muscle cells;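 note: total protein by SRB staining as cytotoxicity measure in parallel cultures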
[11] = read-out: Thrombomodulin, THBD (gene 7056); assay: BSK_CASM3C_Thrombomodulin: BioMAP Diversity Plus: CASM3C Assay for Thrombomodulin Biomarker Activity (AID 2283051); conditions: primary human coronary artery smooth muscle cells; actives raise or lower the signal;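 note: thrombomodulin protein level measured by ELISA 24 h after dosing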
[12] = read-out: Tissue Factor, F3 (gene 2152); assay: BSK_CASM3C_TissueFactor: BioMAP Diversity Plus: CASM3C Assay for Tissue Factor Biomarker Activity (AID 2283052); conditions: primary human coronary artery smooth muscle cells; actives raise or lower the signal;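 note: cell surface tissue factor protein level read by ELISA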
[13] = read-out: Interferon-gamma inducible Protein 10 (IP10), CXCL10 (gene 3627); assay: BSK_hDFCGF_IP10: BioMAP Diversity Plus: hDFCGF Assay for Interferon-gamma inducible Protein 10 (IP10) Biomarker Activity (AID 2283053); conditions: primary human foreskin fibroblasts; actives raise or lower the signal
Procedure, shortened: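 Human foreskin fibroblast primary cells (hDFCGF system) were dosed with chemical and assayed at 24 h; IP-10 measured by ELISA. Activity fitted bidirectionally relative to DMSO negative control as baseline.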

[14] = read-out: Urokinase-type plasminogen activator receptor (uPAR), PLAUR (gene 5329); assay: BSK_CASM3C_uPAR: BioMAP Diversity Plus: CASM3C Assay for Urokinase-type plasminogen activator receptor (uPAR) Biomarker Activity (AID 2283054); conditions: primary human coronary artery smooth muscle cells; actives raise or lower the signal;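 note: cell-surface uPAR protein level quantified by ELISA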
[15] = read-out: Vascular cell adhesion molecule 1 (VCAM1), VCAM1 (gene 7412); assay: BSK_CASM3C_VCAM1: BioMAP Diversity Plus: CASM3C Assay for Vascular cell adhesion molecule 1 (VCAM1) Biomarker Activity (AID 2283055); conditions: primary human coronary artery smooth muscle cells; actives raise or lower the signal;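 note: VCAM-1 protein level quantified by ELISA on the cells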
[16] = read-out: Collagen III, COL3A1 (gene 1281); assay: BSK_hDFCGF_CollagenIII: BioMAP Diversity Plus: hDFCGF Assay for Collagen III Biomarker Activity (AID 2283056); conditions: primary human foreskin fibroblasts; actives raise or lower the signal
Procedure, shortened: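 hDFCGF primary human dermal fibroblasts; 24 h chemical exposure; collagen III by ELISA; bidirectional curve fit vs DMSO baseline (gain or loss of signal).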

[17] = read-out: Epidermal growth factor receptor (EGFR), EGFR (gene 1956); assay: BSK_hDFCGF_EGFR: BioMAP Diversity Plus: hDFCGF Assay for Epidermal growth factor receptor (EGFR) Biomarker Activity (AID 2283057); conditions: primary human foreskin fibroblasts; actives raise or lower the signal
Procedure, shortened: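 Primary human foreskin fibroblasts were exposed to compound for 24 h, after which cell-surface EGFR was quantified by ELISA. Activity was fitted bidirectionally against the DMSO negative control as baseline.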

[18] = read-out: Interleukin-8 (IL8), CXCL8 (gene 3576); assay: BSK_hDFCGF_IL8: BioMAP Diversity Plus: hDFCGF Assay for Interleukin-8 (IL8) Biomarker Activity (AID 2283058); conditions: primary human foreskin fibroblasts; actives raise or lower the signal
Procedure, shortened: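 ELISA read-out of IL-8 from primary human foreskin fibroblast cultures taken 24 h after dosing; values are bidirectional fits relative to DMSO vehicle.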

[19] = BSK_hDFCGF_Proliferation: Cell Proliferation Assessment in the BioMAP Diversity Plus: hDFCGF Assay (AID 2283059); conditions: primary human foreskin fibroblasts;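 note: curves fitted for both rise and fall of signal versus DMSO baseline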
Procedure, shortened: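 This proliferation readout used SRB total-protein staining of human foreskin fibroblasts […], normalized to DMSO with bidirectional curve fitting.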

[20] = read-out: Macrophage colony-stimulating factor (MCSF), CSF1 (gene 1435); assay: BSK_hDFCGF_MCSF: BioMAP Diversity Plus: hDFCGF Assay for Macrophage colony-stimulating factor (MCSF) Biomarker Activity (AID 2283060); conditions: primary human foreskin fibroblasts; actives raise or lower the signal
Procedure, shortened: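 ELISA read-out of M-CSF in human dermal foreskin fibroblast cultures, 24 h after chemical dosing; gain or loss of signal fitted bidirectionally relative to DMSO baseline.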

Measured: AC50

CC(=O)OCCC(C)CC(C)(C)C (stereo not drawn)
inactive: [1] | [2] | [3] | [4] | [5] | [6] | [7] | [8] | [9] | [10] | [11] | [12] | [13] | [14] | [15] | [16] | [17] | [18] | [19] | [20]
active: [3] 5 µM

C[C@H]1C[C@@H]2[C@H]([C@@H](O)C[C@@]3(C)[C@H]2CC[C@]3(O)C(=O)CO)[C@@]2(C)C=CC(=O)C=C12
inactive: [1] | [3] | [5] | [6] | [7] | [8] | [10] | [11] | [12] | [13] | [14] | [16] | [17] | [18] | [19] | [20]
active: [2] 471 nM and 1.18 µM | [4] 0.15 µM | [6] 4.62 µM | [9] 0.15 µM | [14] 1.2 µM | [15] 860 nM and 150 nM

CC(=O)[C@H]1CC[C@H]2[C@@H]3CC=C4C[C@@H](O)CC[C@]4(C)[C@H]3CC[C@]12C
active: [5] 1.86 µM | [6] 10.9 µM | [7] 6.96 µM | [15] 9.48 µM | [16] 5.69 µM
inactive: [1] | [2] | [3] | [4] | [5] | [6] | [7] | [8] | [9] | [10] | [11] | [12] | [13] | [14] | [15] | [16] | [17] | [18] | [19] | [20]

CC(C)c1ccc(C(C)C)cc1
active: [1] 23.3 µM | [3] 25.9 µM | [4] 32.4 µM | [6] 32.4 µM | [7] 31.4 µM | [8] 31.3 µM | [10] 30.6 µM | [12] 35.5 µM | [14] 20 µM | [15] 32.6 µM | [19] 33.4 µM
inactive: [2] | [5] | [9] | [11] | [13] | [16] | [17] | [18] | [20]

BrC1CCC(Br)C(Br)CCC(Br)C(Br)CCC1Br (stereo not drawn)
active: [7] 0.11 µM | [19] 1.33 µM | [20] 4.61 µM
inactive: all other assays above

Cc1ccc(O)c(C(C)(C)C)c1
active: [3] 26.8 µM | [6] 33.4 µM | [7] 29.1 µM | [8] 33.2 µM | [10] 24.6 µM | [12] 36.3 µM | [13] 34.9 µM | [14] 20 µM | [15] 30 µM | [16] 30.4 µM | [19] 13.6 µM | [20] 30.9 µM
inactive: [1] | [2] | [4] | [5] | [9] | [11] | [17] | [18]
